# 12-LOX inh: Primary qHTS assay for inhibitors of human arachidonate 12S-lipoxygenase (ALOX12): Round 2 | Polyunsaturated fatty acid lipoxygenase ALOX12 (Homo sapiens), P18054 | purified 12hLO, xylenol orange hydroperoxide absorbance | Potency, µM (doses to about 108 µM), without a hit: at the top dose activity change, negative = inhibition, actives largely listed as inhibitors | actives 1.1% (n = 580,000) | AID 1671190, 2021; further: on the % scale 0 is the no-effect control and ±100 the full control effect
# Target sequence (P18054 whole entry, looked up): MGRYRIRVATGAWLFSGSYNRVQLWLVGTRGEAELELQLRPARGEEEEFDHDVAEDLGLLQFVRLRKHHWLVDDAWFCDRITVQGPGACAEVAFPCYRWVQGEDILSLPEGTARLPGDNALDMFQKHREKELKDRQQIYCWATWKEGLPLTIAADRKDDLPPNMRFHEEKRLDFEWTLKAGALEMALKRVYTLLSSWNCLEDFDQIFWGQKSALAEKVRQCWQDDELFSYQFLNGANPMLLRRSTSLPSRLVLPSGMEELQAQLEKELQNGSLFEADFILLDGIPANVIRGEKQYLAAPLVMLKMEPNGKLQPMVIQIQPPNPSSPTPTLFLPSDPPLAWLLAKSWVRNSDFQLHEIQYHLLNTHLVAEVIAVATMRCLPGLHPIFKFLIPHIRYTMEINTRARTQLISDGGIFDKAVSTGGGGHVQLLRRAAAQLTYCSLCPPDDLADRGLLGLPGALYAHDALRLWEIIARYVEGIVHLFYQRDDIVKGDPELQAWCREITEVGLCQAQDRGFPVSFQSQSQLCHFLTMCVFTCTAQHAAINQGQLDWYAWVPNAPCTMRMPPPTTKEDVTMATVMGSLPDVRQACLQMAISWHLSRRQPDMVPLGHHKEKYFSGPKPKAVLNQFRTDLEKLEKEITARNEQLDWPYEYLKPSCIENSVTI
#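 Purified human 12hLO at 150 nM in 25 mM Hepes, 0.01% Triton X-100, pH 7.0, preincubated 15 min at room temperature with compound. Reaction started with 40 uM arachidonic acid, 30 min at room temperature. Hydroperoxide measured by Fe-xylenol orange, 573/405 nm absorbance ratio.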
# GRP78 ERSR act: qHTS for Inducers of the Endoplasmic Reticulum Stress Response (ERSR) in Human Glioma: qHTS; actives 0.02% (n = 420,000); U87-MG GRP78 promoter luciferase reporter, 16 h; Potency, µM, for the others: top-dose activation, actives largely listed as activators; AID 602332, 2012; further: series mostly up to about 76 µM; % of control where 0% means no effect; nearly all actives have a fitted effect of over 35% in size
#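 ERSR induction read as luciferase luminescence (Bright-Glo, 10 min at room temperature) in stably transfected human U87-MG glioma cells exposed to compounds for 16 h, using GRP78 as sensor.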
# GLS inhibitor: qHTS for Inhibitors of Glutaminase (GLS); actives 0.21% (n = 410,000); GLS enzymatic activity, qHTS titration; AID 624170, 2012; Potency, µM (titrated, usually from 45.5 µM), for inactives: at the top dose activity change, negative = inhibition, most hits filed as inhibitors; Glutaminase kidney isoform, mitochondrial (Homo sapiens), O94925; further: on the % scale 0 is the no-effect control and ±100 the full control effect
#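 Enzyme dispensed in phosphate buffer (45 mM, pH 8.2, 0.02% Tween-20), compounds pinned in, then 1 mM L-glutamine solution and the glutamate oxidase–HRP–Amplex Red mix added; fluorescence read immediately and again after 30 min at room temperature.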
# PTHR1 agonist: qHTS for PTHR1 Agonists: Primary Screen; actives 0.075% (n = 410,000); Parathyroid hormone/parathyroid hormone-related peptide receptor (Homo sapiens), Q03431; Potency, µM (series often up to 115 µM), for the others: at the highest dose activation, usual class: activators; HEK293 GP2 PTHR1 cells, GloSensor cAMP luminescence, 1 h; further: nearly all actives have a fitted effect of over 55% in size
#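 HEK-293-derived GP2 cells expressing PTHR1 and a GloSensor cAMP reporter, 3,000/well, plated overnight, given luciferin plus IBMX (each 0.5 mM as added) for 1 h at 37 °C, then compound for 1 h at 37 °C. Luminescence was read after 15 min at room temperature.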
# GLP1R ag: qHTS of GLP-1 Receptor Agonists | HEK293 GLP-1R CRE-luciferase, luminescence, 4-6 h; cells express a hypersensitive GLP-1R form | Potency, µM (series often up to 45.6 µM), for inactives: at the top dose activation, actives largely listed as activators | actives 0.007% (n = 380,000) | AID 624172, 2012; further: % of control where 0% means no effect
# GLP-1R inv ag: qHTS of GLP-1 Receptor Inverse Agonists (Inhibition Mode); Potency, µM (series often up to 38.3 µM), without a hit: at the top dose activity change, negative = inhibition, hits mostly inhibitors; AID 624417, 2012; actives 1.6% (n = 410,000); HEK293 GLP-1R CRE-luciferase, luminescence, 24 h; GLP-1R form is constitutively active; Glucagon-like peptide 1 receptor (Homo sapiens), P43220; further: on the % scale 0 is the no-effect control and ±100 the full control effect; nearly all actives have a fitted effect of over 55% in size
#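 Constitutively active GLP-1R drives a cAMP-responsive luciferase in stably transfected HEK293 cells; test compounds are added after overnight (12 h) attachment and left 24 hr, and signal loss in luminescence marks inhibition.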
# Numbers without * were called inactive; i = inactive; ? = inconclusive; · = not tested or not shown; [ ] = another dose, or the depositor's remark. This is a sample that favours compounds with a hit; in the whole collection about 2.3% have one here. The call rests on the fitted dose curve; in most records, active means well fitted curve in the direction sought with a large enough effect; inconclusive means small, poorly fitted or top-dose-only effect, or another doubt; inactive means no such curve, though single readings can be large; an effect the other way counts as inactive or inconclusive. Potency means the concentration at half of the fitted maximal effect.
SMILES,12-LOX inh,GRP78 ERSR act,GLS inhibitor,PTHR1 agonist,GLP1R ag,GLP-1R inv ag
COc1cc(-c2cc(OC)c3c(C)oc(C)c3c(=O)c2)ccc1O,?,-4.0%,4.1%,9.2%[57.5 µM],14.8%,-2.2%
CC1(C)[C@H](Cc2cc(COC(=O)c3cccs3)on2)C[C@@H]1NC(=O)c1cccs1,-44.7%[176 µM],·,·,·,·,·
Cc1cccc(NNC(=S)Nc2c(C)cccc2C)c1,?,-1.3%,-20.1%,i,8.7%,3.16µM*
COc1ncccc1-c1nnn(-c2ccc(C)cc2)n1,-27.3%,2.9%,8.9%,-86.3%,13.9%,22.9%
CN(C)c1cc(C(=O)NC(C2CC2)C2CC2)ccn1,13.4%,·,·,·,·,·
COC(=O)c1ccc(NC(=O)CSC2=Nc3ccccc3C3CC=NN23)cc1 (configuration not stated),·,-3.7%,14.1µM*,-3.7%,2.9%,34.9%
CCOC(=O)c1c(-c2ccc(OC)cc2)csc1NC(=O)CSc1ccccc1,0.0%,-5.5%,-21.3%,-1.4%[57.5 µM],-0.5%,4.47µM*
Cn1c(-c2ccc(F)cc2)cnc1NCc1cccc(F)c1,?,-1.4%,1.0%,-8.9%[57.5 µM],5.8%,?
CC(=O)n1cc(N(C(=O)CCl)c2ccc(C)cc2)c2ccccc21,?,-14.1%,-13.7%,-37.4%,-0.7%,4.47µM*
Cc1cccc2cc(CN(CCCO)C(=O)Nc3cccc(Cl)c3)c(=O)[nH]c12,296.0%,2.6%,8.2%,-23.7%[57.5 µM],6.5%,11.2µM*
Cc1c(C#N)c(NC(=O)CCl)n(Cc2ccccc2)c1C,-10.1%,-15.9%,-10.9%,-41.4%,-1.5%,?
Cn1c(=O)c2c(ncn2CC(=O)Nc2ccc3c(c2)CCC3)n(C)c1=O,-7.6%,·,·,·,·,·
Cc1ccccc1OCC(=O)OCC(=O)Nc1ccc(Cl)cn1,28.0%,-2.6%,2.6%,i,11.2%,-2.5%
COC(=O)c1ccccc1NC(=O)N1CCc2c(sc3c2CCCC3)C1c1ccc(F)cc1 (configuration not stated),-5.0%,-2.2%,4.7%,i,·,0.9%
COc1ccc(NC(=O)c2ncoc2-c2ccc(OC)c(OC)c2)cc1OC,-2.8%,·,·,·,·,·
COc1cccc(NC(=O)CN(C)CC(=O)Nc2c(C)cccc2C)c1,-3.8%,·,·,·,·,·
COc1ccc(N2C(S)=C(C#N)C(=O)NC2c2ccco2)cc1 (configuration not stated),44.7µM*,-1.4%,-8.5%,-60.0%,0.3%,12.8%
Cc1ccccc1NC(=O)Cn1cnc2c(cnn2-c2ccc(F)cc2)c1=O,-24.8%,·,·,·,·,·
Cc1nn2c(N3CCCC3)c3c(nc2c1-c1ccccc1)CCC3,-18.1%,-2.7%,3.3%,-8.7%,18.7%,10.6%
Cc1ccc(CN2C(=O)N/C(=C\c3cccn3-c3cccc(C(=O)O)c3)C2=O)cc1,?,-0.3%,1.6%,-44.2%,8.6%,1.5%
Cc1ccc(C2=NC(C)(C)N=C2SCC(=O)Nc2ccc(C)c(C)c2)cc1,-8.0%,·,·,·,·,·
S=C(Nc1cc(Cl)cc(Cl)c1)NC1CCN(Cc2ccccc2)CC1,?,-15.5%,11.9%,i,-1.9%,3.98µM*
Cc1ccc2nc(SC(C(=O)Nc3ccc(F)cc3)c3ccccc3)[nH]c2c1 (configuration not stated),?,-8.6%,-0.5%,-8.8%,-18.0%,5.62µM*
COc1ccccc1N1C(=O)C=C(Sc2nc(C)cc(C)n2)C1=O,10µM*,-2.4%,7.94µM*,-6.0%,-0.1%,10.3%
COc1ccc(C(NC(=O)/C=C/c2ccco2)c2ccc(OC)c(OC)c2)cc1 (configuration not stated),44.7µM*,-4.2%,-6.6%,i,1.6%,31.6%
SMILES,12-LOX inh,GRP78 ERSR act,GLS inhibitor,PTHR1 agonist,GLP1R ag,GLP-1R inv ag
COc1ccc(NC(=O)CN2CCCN(S(=O)(=O)c3ccc(F)cc3)CC2)cc1,?,-3.1%,2.7%,-11.2%,14.0%,-7.9%
Cc1ccc(C2=CC(c3ccc(Cl)cc3)n3nc(-c4ccc(C)cc4)nc3N2)cc1 (configuration not stated),?,-2.6%,3.0%,i,·,2.24µM*
Cc1cc(C)c(-n2[nH]nnc2=S)c(C)c1,11.2µM*,-6.4%,2.9%,i,-6.4%,-8.7%
CCOc1cccc(CN2CCC(n3nccc3NC(=O)CCCc3ccccc3)CC2)c1,?,0.3%,4.8%,-2.1%,17.0%,10µM*
CC(Sc1ccc(Cl)cc1)C(=O)N1CCN(c2nccs2)CC1 (configuration not stated),4.8%,·,·,·,·,·
CC(C)NCC(O)COC1CCC(C(C)(C)C)CC1 (configuration not stated),-7.5%,-4.8%,-9.4%,60.6%,-3.8%,7.08µM*
O=C(CSc1ccccc1F)NC(=O)C1CCCCC1,26.0%,·,·,·,·,·
COc1cccc(C2=Cc3ccc(F)cc3C(CC(C)=O)N2c2ccc(C#CC3(O)CCCCC3)cc2)c1 (configuration not stated),15.8µM*,·,7.5%,-18.8%,0.5%,5.01µM*
Cc1ccc(S(=O)(=O)c2nc(-c3ccccc3Cl)oc2N2CCCCCC2)cc1,-17.8%,·,4.5%,-29.0%,·,?
Oc1c(C(c2ccc(Cl)cc2)N2CCCC2)cc(Cl)c2cccnc12 (configuration not stated),?,-4.8%,10.0%,-16.6%,-1.9%,5.62µM*
CCOC(=O)c1ccc(N2N=C(C)/C(=C/C=C/c3ccco3)C2=O)cc1,-15.4%,-1.6%,-0.8%,-6.3%[57.5 µM],-13.3%,9.6%
CN(C)CCNC(=O)c1cc2sc3ccccc3c2s1,-16.6%,-5.6%,3.3%,i,1.6%,3.16µM*
Cn1c(=O)c2nc(SCc3cccc(F)c3)n(C)c2n(C)c1=O,-2.1%,·,·,·,·,·
Cc1nn(C)cc1C(=O)N1C[C@@H](CO)[C@H](c2ccncc2)C1,50.1µM*,·,·,·,·,·
O=C1CC(c2ccccc2Oc2cccc(Cl)c2)C(n2cncn2)C(=O)C1C1NCCc2ccccc21 (configuration not stated),31.6µM*,-4.3%,3.3%,i,-1.5%,?
Cc1ccc(/C=C(\NC(=O)c2ccc(C)cc2)c2nc(=S)[nH][nH]2)cc1,20µM*,1.6%,14.6%,i,2.8%,?
Cc1ccc(Cn2cccc2/C=N/NC(=S)Nc2ccc(C)cc2)cc1,44.7µM*,2.1%,?,-32.3%,9.7%,17.4%
O=C(CSc1nc2ccc(Cl)cc2[nH]1)N1N=C(c2cccs2)CC1c1ccco1 (configuration not stated),17.8µM*,·,·,·,·,·
O=C(c1ccco1)N1CCN(C(=O)C2CCCc3c2[nH]c2ccc(Cl)cc32)CC1 (configuration not stated),?,-3.7%,7.5%,-4.5%[57.5 µM],-0.2%,5.01µM*
O=C(NCCc1ccc2c(c1)OCCO2)c1ccc(NC(=O)c2ccco2)cc1,11.1%,·,·,·,·,·
